Experimental data: PubChem BioAssay (NCI)
Compounds without any hit were thinned out: in the full panel of roughly 83,000, 20% have a hit.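 Assay: single dose, 48 h. Readout: percent growth (0 = no net growth; negative = cell death). Active: <10.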 A number with no mark means an inactive call. Activity calls are given as the source filed them.

What was measured:
Assay in all cases: NCI-60 one-dose screen, 48 h (100 = growth as untreated, 0 = no growth, -100 = all killed)
Conditions in all cases: 10 µM unless noted
NCI-H23 lung = test system: NCI-H23 lung
NCI-H226 lung = test system: NCI-H226 lung
NCI-H322M lung = test system: NCI-H322M lung
HOP-62 NSCLC = test system: HOP-62 NSCLC
NCI-H460 lung = test system: NCI-H460 lung
HOP-92 NSCLC = test system: HOP-92 NSCLC
NCI-H522 lung = test system: NCI-H522 lung
A549/ATCC NSCLC = test system: A549/ATCC NSCLC
786-0 renal = test system: 786-0 renal
COLO 205 colon = test system: COLO 205 colon

Row | SMILES | growth (NCI-H23 lung) | growth (NCI-H226 lung) | growth (NCI-H322M lung) | growth (HOP-62 NSCLC) | growth (NCI-H460 lung) | growth (HOP-92 NSCLC) | growth (NCI-H522 lung) | growth (A549/ATCC NSCLC) | growth (786-0 renal) | growth (COLO 205 colon)
1 | NC(=NCc1ccccc1)C(N=Nc1ccccc1)C(=O)NCc1ccccc1 (stereo not given) | 65.3% | 109% | 101% | 92.2% | 50.1% | 99% | 63.4% | 1.29% (active) | 92.4% | 79.5%
2 | O=Cc1cc2ccccc2nc1Oc1ccc(C(F)(F)F)cc1 | 85.3% | 76.9% | 94.9% | 80.9% | 98.8% | 52.8% | 85.4% | 98.4% | 101% | 83.6%
3 | O=C(Nc1ccccc1C(=O)N/N=C(\c1ccccc1)c1ccccn1)c1ccc(F)cc1 | 28.2% | 27.4% | 25.9% | 12.6% | 6.06% (active) | 69.1% | 22.7% | 15.6% | -8.12% (active) | 10.6%
4 | Cc1ccc(NC(=O)Cc2ccc(/C=C/C(=O)c3ncc[nH]3)cc2)cc1 | 41.6% | 89.7% | 63.9% | 43.4% | 7.31% (active) | 82% | 43.6% | 62.1% | 29.7% | 49.2%
5 | CCCCCCCC(=O)OCC/C=C/C1OC1C1OC(=O)/C=C\C=C\C(=O)N(C(C)=O)C(=O)/C=C(/C)CCC2OC2C1OC(=O)NC(C)=O (stereo not given) | 84.6% | 81.1% | 111% | 79.8% | 82.4% | 53.3% | 57.1% | 95.1% | 21.3% | 62.3%
6 | Cc1c2cc[nH]c(=O)c2c(C)c2c1[nH]c1cc(OCCN3CCN(C)CC3)ccc12 | -18.1% (active) | 2.73% (active) | 7.9% (active) | -16.9% (active) | -20.5% (active) | 18.8% | -23.9% (active) | -21.4% (active) | 20.9% | -10.1% (active)
7 | CN(C)CC(O)c1ccc(/C=C/c2ccc(Cl)cc2)cc1 (stereo not given) | 33.5% | 73.4% | -9.83% (active) | -50.2% (active) | -54.6% (active) | 15.5% | -84.4% (active) | -92.3% (active) | 13.8% | -46.4% (active)
8 | CNCCn1c(=O)c2cc(OC)c(OC)cc2c2ccc3cc4c(cc3c21)OCO4 | -18.1% (active) | -98.8% (active) | -14.5% (active) | 3.19% (active) | -18.4% (active) | -5.84% (active) | -35.2% (active) | -81.2% (active) | -51% (active) | -61.6% (active)
9 | O=C1/C=C/[C@@H](O)[C@@H]2C[C@@H](O)C[C@H]2/C=C/CCC[C@H](CCc2ccc3ncccc3c2)O1 | -32.5% (active) | -28.7% (active) | 17.6% | 15.3% | 15% | 30.2% | -53.4% (active) | 19.2% | -50.2% (active) | -98.4% (active)
10 | CCOC(=O)CC1CSC(N/N=C/c2ccc(-n3cccn3)cc2)=N1 (stereo not given) | 101% | 95% | 104% | 105% | 107% | 99.3% | 99.1% | 93.1% | 108% | 126%
11 | OC(c1ccc(F)c(C(F)(F)F)c1)c1cnccc1NC1CCCCC1 (stereo not given) | 51.7% | 78.1% | 89.5% | 85.8% | 69.5% | 40.2% | 67.1% | 69.9% | 63.6% | -60.8% (active)
12 | Nc1c(C(=O)Nc2cccc3cnccc23)sc2nc3c(cc12)CN(Cc1ccccc1)CC3 | 99.9% | 92.5% | 96.9% | 98.7% | 109% | 96.4% | 97.2% | 107% | 109% | 112%
13 | CCN(CC)c1ccc(/C=N/NC(=O)CSc2nc3ccccc3c(=O)n2CCc2ccc(S(N)(=O)=O)cc2)c(O)c1 | 33.9% | 37.9% | 29.4% | 30.4% | 12.8% | 46.8% | -14.6% (active) | 25.4% | 49.5% | 1.47% (active)
14 | O=C1c2c(c3c4cccc(F)c4[nH]c3c3ccc4ccccc4c23)C(=O)N1O | 56.2% | 54.1% | 64% | 63.2% | 10.9% | 79.1% | 30% | 65.7% | 70.7% | 57.4%
15 | Cc1c(C(=O)NCCC(=O)NO)sc2ncnc(Nc3ccc(F)c(Cl)c3)c12 | 101% | 104% | 108% | 105% | 100% | 118% | 95.6% | 104% | 105% | 117%
16 | COc1ccc(OC)c(-c2cc(-c3ccc(Cl)cc3)c3c(N)c(C(=O)c4ccc(Cl)cc4)sc3n2)c1 | 91.4% | 96.1% | 93.6% | 81.3% | 105% | 90.9% | 86.1% | 97.3% | 97.3% | 110%
17 | COc1cccc(C(=O)NNc2nc(Cl)nc(N3CCN(C(c4ccccc4)c4ccccc4)CC3)n2)c1 | 45.3% | 94.9% | 88.9% | 92.8% | 102% | 77% | -13.6% (active) | 101% | 82% | 76.6%
18 | COc1ccc2[nH]c(=O)c(CN3CCN(c4nccc(-c5ccc(Cl)cc5)n4)CC3)cc2c1 | 91.2% | 94.4% | 85.4% | 80.1% | 76.3% | 101% | 77% | 73.9% | 85.2% | 95.9%
19 | NC1[C@H](c2c[nH]c3ccccc23)c2c([nH]c3ccccc23)[C@H]1c1c[nH]c2ccccc12 (stereo not given in full) | 85.7% | 92.1% | 91.6% | 90.1% | 97.1% | 84.2% | 88.5% | 90.6% | 96.4% | 110%
20 | CC(=O)c1cc2c(N)c(C(=O)Nc3cccc4ccncc34)sc2nc1C | 102% | 104% | 105% | 91.8% | 104% | 75.2% | 96% | 97.9% | 98.5% | 102%
21 | CN(C)CCn1c2ccc(Br)cc2c2nc3ccccc3nc21 | 36.1% | 41.9% | 35.2% | 25.1% | 12.6% | 49.6% | 29.8% | 17.4% | 33.7% | 9.69% (active)
22 | Cc1ccc(NS(=O)(=O)c2ccc(-c3cnc(C4CC4)o3)cc2)cc1C(F)(F)F | 72.8% | 77.9% | 88.7% | 60.7% | 55.8% | 83.3% | 39.9% | 55.2% | 85.5% | 67.5%
23 | O=S(=O)(NCCNc1nccc(-c2c(-c3cccc(F)c3)nc3sccn23)n1)c1ccc(Cl)cc1 | 74.9% | 49.3% | 65.5% | 82.6% | 30.1% | 76.6% | 68.2% | 32.1% | 51.3% | 40%
24 | Cc1cc2nc3c4ccc(Br)cc4n(CCN(C)C)c3nc2cc1C | 14.8% | 1.57% (active) | 18.9% | 16% | 2.47% (active) | 34.8% | -1.24% (active) | 5.41% (active) | 23.2% | -8% (active)
25 | O=C(CCN1CCCC1)Nc1ccc2c(Nc3ccc(Br)cc3)c3ccccc3nc2c1 | 18.8% | 62% | -11.4% (active) | -19.5% (active) | -69.2% (active) | 31.3% | -25% (active) | -42.4% (active) | 42.8% | -42.9% (active)
26 | COc1ccc(/C=C/c2nc(Nc3ccc(S(=O)(=O)Nc4cc(C)on4)cc3)c3ccccc3n2)cc1 | 81.3% | 65.9% | 37.3% | 57.7% | 53.9% | 46% | 63.5% | 39.1% | 87.9% | 48.6%
